Values joined by “and” are separate entries in the source; they are usually repeats but may differ in a detail not shown here. Equal entries are not always repeated. Inconclusive results are not listed. Active and inactive are the calls of the source. Calls come from the whole dose curve; as a rule, active = well fitted antagonist curve with a large enough effect in the main read-out, with a control signal flat; inconclusive = small, poorly fitted or top-dose-only effect; inactive = no such curve, though single readings can be large or run the other way.
What follows are molecules tested against Neuropeptide S receptor (Homo sapiens) (UniProt Q6W5P4) (assay: Confirmation Concentration-Response Assay for Antagonists of the Neuropeptide S Receptor: Calcium Signal Transduction, SAR for Probe). Details: CHO-NPSR cells, NPS-induced calcium fluorescence, FDSS; series mostly up to 50.9 µM.
Chain of Neuropeptide S receptor (Homo sapiens) (Q6W5P4 whole entry, looked up): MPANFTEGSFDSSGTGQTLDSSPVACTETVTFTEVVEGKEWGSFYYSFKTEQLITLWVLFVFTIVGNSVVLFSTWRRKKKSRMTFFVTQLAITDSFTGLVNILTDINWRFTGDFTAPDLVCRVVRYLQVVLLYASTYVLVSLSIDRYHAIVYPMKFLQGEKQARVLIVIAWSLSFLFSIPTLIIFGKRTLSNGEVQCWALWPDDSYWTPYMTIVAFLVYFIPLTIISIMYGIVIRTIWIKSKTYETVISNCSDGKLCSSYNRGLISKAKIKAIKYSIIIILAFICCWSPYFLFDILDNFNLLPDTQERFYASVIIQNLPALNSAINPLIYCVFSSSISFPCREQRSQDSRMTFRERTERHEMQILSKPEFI
Text: NIH Chemical Genomics Center [NCGC] NIH Molecular Libraries Probe Production centers Network [MLPCN] MLPCN Grant: X01-DA026210-01 Assay Submitter (PI): Heilig, Markus Alexander NCGC Assay Overview: Neuropeptide S receptor (NPSR), previously known as GPR154, is a recently de-orphanized G protein coupled receptor. Its endogenous ligand is the 20 amino acids peptide Neuropeptide S (NPS). […] NPS and its receptor are found in various tissues. Specifically they are highly expressed in brain areas that have been implicated in modulation of arousal, stress and anxiety. Central administration of NPS in mice produces an unusual profile of activity by inducing wakefulness and arousal, while at the same time suppressing anxiety. Therefore, NPSR may represent a novel drug target for the treatment of sleep and anxiety disorders. To identify NPSR antagonists, we developed a cell-based assay with transfected NPS receptor. NPS can stimulate the production of cAMP as well as release intracellular calcium in Chinese hamster ovary cells stably expressing NPS receptor. This change in intracellular calcium can be detected using a calcium indicator dye on a calcium imaging plate reader system (FDSS).
NCGC Assay Protocol Summary: A Chinese hamster ovary (CHO) cell line stably expressing the NPS receptor (CHO-NPSR) was obtained from Dr. Heilig lab at NIAAA and maintained in F-12 Kaighn's media (Invitrogen, Carlsbad, CA, 21127) supplemented with 10 % FBS, 100 units/ml penicillin, 100 ug/ml streptomycin and 250 ug/ml geneticin at 37C, 5% CO2 in a humidified atmosphere. Before the assay, aliquots of cells were frozen and stored at -135C. The assay was performed on a FDSS-7000 kinetic plate reader in 1536-well format. For both agonist (1-220s) and antagonist (221-400s) phases, the maximums of kinetic fluorescence responses were converted separately into text files using the instrument's software data export utility. Data for agonist response were normalized to the controls for basal activity (DMSO only) and 100% activation (NPS). […] AC50 values were determined from concentration-response data modeled with the standard Hill equation. NPS 1536-well FDSS assay protocol: (1) Frozen CHO-NPSR cells were thaw, washed once with fresh media and resuspended in F-12 Kaighn's media supplemented with 10 % FBS, 100 units/ml penicillin and 100 ug/ml streptomycin. Cells were plated at 3 ul/well (1200 cells) to black, clear-bottom, tissue-culture treated 1536-well plates, and then cultured at 37C, 5 % CO2 for 16 to 30 hours. (2) Add 3 ul of calcium dye (from High Performance PBX Calcium Assay Kit, BD Biosciences). The calcium dye was prepared according to the manufactory's instruction. (3) Incubation at 37C, 5 % CO2 for 60 to 120 min. (4) Load plates to FDSS-7000. The following steps were performed on FDSS-7000. (5) Record fluorescent background (Ex 480 nm, Em 520-560 nm) for 10 s. (6) Add 23 nl/well of compound in DMSO solution. The final titration for each compound was between 0.6 nM and 46 uM. Record agonist response for 210 s. (7) Add 2 ul of stimulation reagent (1X HBSS buffer, 0.1% BSA, 60 nM NPS). Record antagonist response for 140 s. Keywords: MLSMR, MLPCN, NIH Roadmap, qHTS, NCGC, NPS, Neuropeptide S Antagonists
For `Cc1c(P(=S)(c2ccccc2)c2ccccc2)[n+]2ccccc2n1C/C=C/c1ccccc1`, the Potency was 0.0438 µM (active).
For `C=C1C(=O)O[C@@H]2C[C@@H](C)[C@@H]3C=CC(=O)[C@@]3(C)[C@@H](OC(=O)CC(=O)O[C@H]3[C@@H]4C(=C)C(=O)O[C@@H]4C[C@@H](C)[C@@H]4C=CC(=O)[C@]43C)[C@H]12`, the Potency was 0.0891 µM (active).
In the case of `Cc1c(P(=S)(c2ccccc2)c2ccccc2)[n+]2ccccc2n1Cc1ccccc1`, the Potency is reported as 1.74 µM (active).
In the case of `C=C(C=O)C[C@@H]1C[C@H](O)C2OC3C[C@]4(C)OC5/C=C\CC6OC7C(CC=CCC6OC5CCCC4OC3CC2O1)OC1CC2OC3CC(=O)OC3C[C@@H](C)C[C@@]2(C)OC1C[C@@H]7C` (stereo partly drawn), the Potency is reported as 0.501 µM (active).
For `S=P(c1ccccc1)(c1ccccc1)c1cnc2ccccn12`, the Potency was 12.3 µM (active).
With `Cn1cc(P(=S)(c2ccccc2)c2ccccc2)c2ccccc21` the Potency was “inactive”.
With `Cc1nc2ccccn2c1P(=S)(c1ccccc1)c1ccccc1` the Potency was 9.79 µM (active).
With `Cc1c(P(=S)(c2ccccc2)c2ccccc2)[n+]2ccccc2n1CCc1ccccc1` the Potency was 1.38 µM (active).
For `S=P(c1ccccc1)(c1ccccc1)c1c(-c2ccccc2)[nH]c2ccccc12`, the Potency was “inactive”.
For `CCOC(=O)c1c(-n2c(C)cc(C=C3C(=O)NC(=S)NC3=O)c2C)sc2c1CCCC2`, the Potency was 2 µM (active).
`Cc1c(P(=S)(c2ccccc2)c2ccccc2)[n+]2ccccc2n1CCCc1ccccc1` was tested, and the Potency was 0.0552 µM (active).
For `S=P(c1ccccc1)(c1ccccc1)c1c[n+](Cc2ccccc2)c2ccccn12`, the Potency was 6.93 µM (active).
In the case of `Cc1c(P(=S)(c2ccccc2)c2ccccc2)[n+]2ccccc2n1C`, the Potency is reported as 199 nM (active) and 251 nM (active) and 220 nM (active).
`CC(=O)Nc1cc([As](=O)(O)O)ccc1O` was tested, and the Potency was “inactive”.
With `Cn1c(-c2ccccc2)c(P(=S)(c2ccccc2)c2ccccc2)c2ccccc21` the Potency was “inactive”.
For `Cc1c(P(=S)(c2ccccc2)c2ccccc2)c2ccccc2n1C`, the Potency was “inactive”.
In the case of `CNc1ccc2oc(C[C@H]3O[C@@]4(CC[C@H]3C)O[C@H]([C@H](C)C(=O)c3ccc[nH]3)[C@H](C)C[C@H]4C)nc2c1C(=O)O`, the Potency is reported as 0.0158 µM (active).
`C[C@H]1CCCC(=O)CCCCCc2cc(O)cc(O)c2C(=O)O1` was tested, and the Potency was “inactive”.

Reference: PubChem BioAssay AID2567 (National Center for Advancing Translational Sciences (NCATS), 2010)
